Sampled rows, rich in hits. Any-hit rate of the full collection: about 18%.
DT40 TDP1 no CPT: qHTS for Inhibitors of human tyrosyl-DNA phosphodiesterase 1 (TDP1): qHTS in cells in absence of CPT; AID 686978, 2013; hit rate 15% among 420,000; Potency, µM (doses to about 46.2 µM), actives largely listed as inhibitors; DT40 Tdp1-/- hTDP1 cells, no CPT, ATP luminescence, 48 h; note: nearly all actives have a fitted effect of over 55% in size
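Stably hTDP1-transfected Tdp1-null chicken DT40 cells were treated with library compounds minus camptothecin and grown for at least 48 hr at 37 °C, after which cellular ATP was quantified by luminescence.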
VDR inh: blocks the human vitamin D receptor; VDR-SRC2-3 peptide fluorescence polarization, 2 h; P11473; hit rate 0.93% among 400,000; Potency, µM, most hits filed as inhibitors
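The screen uses fluorescence polarization to detect compounds that interfere with recruitment of the SRC2-3 coactivator peptide to VDR; plates are read after 2 h at room temperature.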
PLK1 PBD inh: inhibitors of human PLK1 polo-box domain binding | Potency, µM, usual class: inhibitors | P53350 | hit rate 2.8% among 360,000 | AID 720504 | Plk1 PBD binding of FITC phosphopeptide, fluorescence polarization; note: series mostly up to about 57 µM; nearly all actives have a fitted effect of over 65% in size
Target sequence (P53350 whole entry, looked up, the tested form may be a part): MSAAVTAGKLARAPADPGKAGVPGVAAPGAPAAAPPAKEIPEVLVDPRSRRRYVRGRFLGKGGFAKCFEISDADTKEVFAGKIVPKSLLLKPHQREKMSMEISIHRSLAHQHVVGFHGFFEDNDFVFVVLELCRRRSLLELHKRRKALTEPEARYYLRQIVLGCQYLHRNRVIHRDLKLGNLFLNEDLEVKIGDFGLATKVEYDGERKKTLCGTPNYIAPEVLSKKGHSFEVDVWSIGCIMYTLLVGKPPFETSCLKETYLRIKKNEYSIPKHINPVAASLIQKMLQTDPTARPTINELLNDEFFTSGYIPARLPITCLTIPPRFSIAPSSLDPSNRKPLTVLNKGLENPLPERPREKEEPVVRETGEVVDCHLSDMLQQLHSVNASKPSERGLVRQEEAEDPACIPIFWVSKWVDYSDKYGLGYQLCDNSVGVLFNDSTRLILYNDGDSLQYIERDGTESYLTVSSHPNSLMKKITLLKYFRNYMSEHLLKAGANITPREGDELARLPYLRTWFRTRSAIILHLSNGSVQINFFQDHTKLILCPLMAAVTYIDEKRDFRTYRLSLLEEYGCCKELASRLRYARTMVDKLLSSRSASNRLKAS
TDP1 cell CPT: DT40-hTDP1 cell growth loss with CPT; chicken DT40 Tdp1-/-;hTDP1 cells + 20 nM CPT, ATP luminescence, 48 h; Potency, µM (titrated, usually from 46.2 µM), actives largely listed as inhibitors; hit rate 12% among 420,000; AID 686979; note: nearly all actives have a fitted effect of over 55% in size
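Cell growth measured by CellTiter-Glo luminescence after a minimum 48 h, 37 C compound exposure with 20 nM CPT in Tdp1-knockout DT40 cells stably expressing hTDP1, seeded 400/well; qHTS titration format.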
GCN5L2 inh: blocks human GCN5L2 histone acetyltransferase. GCN5L2 HAT assay, ThioGlo1 CoA-SH fluorescence. hit rate 0.21% among 390,000. Q92830. Potency, µM (series often up to 58.9 µM), most hits filed as inhibitors
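Compounds, pin-transferred from DMSO stocks, meet 20nM GCN5L2 for 15 min before the reaction begins with H3(1-25) peptide (75uM) and acetyl-CoA (70uM). Thiol-reactive ThioGlo1 reports CoA release over 20 min at room temperature.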
TDP1 block: TDP1 (human) enzyme inhibition | Potency, µM (top dose mostly 130 µM), hits mostly inhibitors | hit rate 0.28% among 350,000 | Q9NUW8 | recombinant TDP1, AlphaScreen DNA substrate cleavage; note: nearly all actives have a fitted effect of over 40% in size
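Enzyme-compound mixtures sat 15 min at room temperature, followed by a 5 min reaction with 15 nM final substrate and 10 min with AlphaScreen beads. Recombinant human Tdp1 was used at 1 nM final.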
A number is an active result; n = inactive; u = inconclusive; x = no result shown; [ ] = remark or other dose. Calls come from the whole dose curve; as a rule, active = well fitted curve in the direction sought with a large enough effect; inconclusive = small, poorly fitted or top-dose-only effect, or another doubt; inactive = no such curve, though single readings can be large; an effect the other way counts as inactive or inconclusive.

SMILES	DT40 TDP1 no CPT	VDR inh	PLK1 PBD inh	TDP1 cell CPT	GCN5L2 inh	TDP1 block
CCCCc1c(-c2ccccc2OC)ncn1C1CCCC1	10µM	x	n	18µM	x	x
COc1cc(OC)c2ccc(=O)oc2c1C(CCN1CCCC(C)C1)c1ccc(N(C)C)cc1 (stereo unspecified)	u	n	n	21µM	n	n
COc1ccccc1CNC(=O)c1cc(-c2cccnc2)nc2ccccc12	u	n	n	u	n	n
C=CCCCN(Cc1ccccc1)S(=O)(=O)c1ccccc1Br	u	n	n	u	n	39.8µM
CCc1ccc2[nH]c(=O)c(CN(Cc3ccccc3OC)C(=O)Nc3ccccc3OC)cc2c1	23µM	n	n	18µM	n	n
O=C(CSCc1ccc(F)cc1)N1CCN(c2ccc(Cl)cc2)CC1	21µM	n	x	16µM	n	n
COc1ccccc1-c1nnc(C2CCN(S(=O)(=O)c3ccc([N+](=O)[O-])cc3)CC2)o1	u	n	n	u	n	n
COc1ccc(CCNC(=O)c2ccc(CNS(=O)(=O)c3ccccc3)cc2)cc1OC	16µM	n	n	18µM	n	n
CSc1cccc(NC(=O)CN2C(=O)COc3ccc(Cl)cc32)c1	21µM	n	x	u	n	n
COc1ccccc1NC(=O)c1cc(-c2ccc(OC)c(OC)c2)nc2ccccc12	9.2µM	n	n	16µM	n	x
O=C(NCCCN1CCOCC1)c1sc2cc([N+](=O)[O-])ccc2c1Cl	u	u	1.1µM	n	u	n
CCOC(=O)N(C)c1c(CC)nc2c(OCc3ccc(S(C)(=O)=O)cc3)cccn12	n	x	n	n	x	x
O=C(O)C1C2CCC(C2)C1C(=O)NCCc1ccccc1 (stereo unspecified)	n	n	n	n	n	x
COc1ccc(CCCNC(=O)C2Cc3c(-c4cccc(C(C)=O)c4)ccnc3O2)cc1 (stereo unspecified)	4.61µM	x	n	3.66µM	x	x
COc1cc(C(=O)OC(C)c2ccc(F)cc2)ccc1OCC(=O)N1CCOCC1 (stereo unspecified)	23µM	n	n	u	n	n
CCc1cccc(NC(=O)c2ccc(CNS(=O)(=O)c3ccc4c(c3)C(C)(C)C(=O)N4C)cc2)c1	16µM	n	x	u	n	n
COc1ccc2c(c1)CC(NC(=O)Nc1cc(Cl)ccc1OC)CO2 (stereo unspecified)	u	n	x	23µM	n	n
CC1CCCN(C(=O)c2cccc(S(=O)(=O)N3CCCC3)c2)C1 (stereo unspecified)	n	n	n	n	n	n
NS(=O)(=O)c1cccc(NC(=O)c2cncc(Br)c2)c1	n	n	n	n	u	x
CCN(C(=O)c1cc(S(=O)(=O)N2CCCC2)ccc1C)C1CCS(=O)(=O)C1 (stereo unspecified)	n	n	n	n	n	n
Cc1ccc(S(=O)(=O)Nc2ccc(NC(=O)Nc3cccc(C(F)(F)F)c3)cc2)cc1	u	n	n	18.4µM	n	n
Cc1ccc(CNC(=S)Nc2ccc(C)c([N+](=O)[O-])c2)cc1	15µM	u	n	23µM	n	n
Cc1ccc(S(=O)(=O)N2CCCCC2)cc1NC(=O)COC(=O)CN1C(=O)NC2(CC(C)CC(C)(C)C2)C1=O (stereo unspecified)	u	n	n	u	x	x
Cc1ccc2nccc(/C=C/c3ccc(N(C)C)cc3)c2c1	14µM	x	x	11µM	x	x
Cc1cccc(N2CCN(C(=O)c3cc(S(=O)(=O)N4CCOCC4)cn3C)CC2)c1C	u	n	n	u	u	x
SMILES	DT40 TDP1 no CPT	VDR inh	PLK1 PBD inh	TDP1 cell CPT	GCN5L2 inh	TDP1 block
O=C(O)c1nn2c(C(F)(F)F)cc(-c3cccs3)nc2c1Cl	u	n	n	n	n	n
COC(=O)CN1C(=O)CSc2ccc(S(=O)(=O)Nc3cccc(Cl)c3C)cc21	u	n	x	n	n	n
CCc1ccc(C(c2ccccc2)c2c[nH]c3ccc(C)cc23)s1 (stereo unspecified)	16.4µM	u	x	u	n	n
Cn1c2ccccc2c2cnn(CC(=O)Nc3ccccc3F)c(=O)c21	u	n	x	n	n	n
CC1CC(C)CN(C(=O)c2ccncc2)C1 (stereo unspecified)	n	n	n	n	n	n
NC(=O)CCC(NC(=O)OCc1ccccc1)C(=O)OCC(=O)c1ccccc1 (stereo unspecified)	n	x	n	n	x	x
N#Cc1ccc(NC(=O)COC(=O)c2cccnc2Cl)cc1	n	n	n	n	n	n
O=[N+]([O-])c1ccc(-c2cnc(SCc3ccccc3Cl)[nH]2)cc1	n	n	n	n	u	n
COC(=O)c1ccc(S(=O)(=O)NCCSc2nnc3c4ccccc4n(C)c3n2)cc1	14.6µM	n	n	u	n	n
Cc1ccc(NC(=O)N2CCN(C(=O)c3nsc4ccccc34)CC2)cc1C	u	n	x	u	n	n
CCCCC[C@H](CC(=O)NO)C(=O)N[C@H](C(=O)N1CCC[C@H]1CO)C(C)C	x	n	x	x	u	n
CC(C)COC[C@H](CN(Cc1ccccc1)c1ccccc1)N1CCCC1	x	n	x	x	n	n[21 µM]

Compound activity from PubChem BioAssay.
